Some test systems named below: NCI-H23 lung; NCI-H226 lung; NCI-H322M lung; HOP-62 NSCLC; NCI-H460 lung; HOP-92 NSCLC; NCI-H522 lung; 786-0 renal; COLO 205 colon; A549/ATCC NSCLC.
Assay in all cases: NCI-60 one-dose screen, 48 h (100 = growth as untreated, 0 = no growth, -100 = all killed)
What all share (conditions): 10 µM unless noted

Experimental findings from PubChem BioAssay (NCI) are described below.

Compounds without any hit were thinned out: in the full panel of roughly 83,000, 20% have a hit.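 Single-concentration screen, 48 h exposure, 96-well plates. Endpoint: percent growth. Below 10 = active.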 A number with no mark means an inactive call. Calls of active or inactive are those of the source.

Turning to `Cc1ccc(C(=O)c2ccc(CC(=O)NN3C(=O)c4ccccc4C3=O)n2C)cc1`, the growth with NCI-H23 lung was 100%; in the assay on NCI-H226 lung, 97.8%; with NCI-H322M lung, 102%; in the assay on HOP-62 NSCLC, 88.9%; with NCI-H460 lung, 104%; in the assay on HOP-92 NSCLC it was 97.8%. For the same compound, the growth in the assay with NCI-H522 lung is 88.1%; with 786-0 renal, 103%; in the assay on COLO 205 colon it was 105%.
Turning to `C=CN(C(=O)N1CCN(c2cc3c(cc2F)c(=O)c(C(=O)O)cn3C2CC2)CC1)c1nc(-c2ccc(OC)cc2)cs1`, the growth with NCI-H23 lung was 12.7%; in the assay with NCI-H226 lung, 37.8%; in the assay on NCI-H322M lung, 15.3%; with HOP-62 NSCLC it was 18.5%; in the assay with NCI-H460 lung, 10.8%; in the assay with HOP-92 NSCLC, -14.1% (active). The growth in the assay with NCI-H522 lung was 12.7%; in the assay on A549/ATCC NSCLC it was 16.6%; in the assay on 786-0 renal, 30.5%; in the assay on COLO 205 colon, 29.5%.
Take `CNC(=O)c1ccccc1Nc1nc(Nc2cc(OC)c(OC)c(OC)c2)ncc1Br`: the growth with NCI-H23 lung was -45.2% (active); in the assay on NCI-H226 lung it was 10.1%; in the assay with NCI-H322M lung it was -23.2% (active); with HOP-62 NSCLC, -32.8% (active); in the assay with NCI-H460 lung it was -36.9% (active); in the assay with HOP-92 NSCLC it was 53.6%. For the same compound, the growth in the assay on NCI-H522 lung was -49.8% (active); in the assay with A549/ATCC NSCLC, -10.4% (active); in the assay on 786-0 renal it was -18.1% (active); in the assay on COLO 205 colon, -71.3% (active).
`COc1cnc2c(c1)C(=O)c1c-2n(CCCCl)c(=O)c2ccncc12`: the growth in the assay on NCI-H23 lung was 58%; with NCI-H226 lung it was 69.5%; in the assay on NCI-H322M lung, 78.4%; in the assay on HOP-62 NSCLC, 58.2%; with NCI-H460 lung, 18.6%; in the assay on HOP-92 NSCLC, 110%. Also, the growth with NCI-H522 lung was 26.7%; in the assay with A549/ATCC NSCLC, 69.3%; in the assay with 786-0 renal it was 83.6%; in the assay on COLO 205 colon, 19.7%.
`CC(=O)ON1CCCC(P(=O)(OCCSC(=O)C(C)(C)C)OCCSC(=O)C(C)(C)C)C1=O` (stereo not drawn): the growth in the assay on NCI-H23 lung was 45.9%; with NCI-H226 lung, 33.6%; in the assay with NCI-H322M lung it was 46.1%; with HOP-62 NSCLC, 32%; in the assay with NCI-H460 lung it was 16.1%; in the assay with HOP-92 NSCLC it was 29.4%. The growth is 28.9% in the assay on NCI-H522 lung, 33.5% in the assay on A549/ATCC NSCLC, 19.1% in the assay with 786-0 renal and 27.5% in the assay with COLO 205 colon.
In the case of `COc1cc(-c2nc3sccn3c2-c2ccnc(NCCNS(=O)(=O)c3ccc(Cl)cc3)n2)ccc1F`, the growth in the assay with NCI-H23 lung is 18.7%; in the assay with NCI-H226 lung, 8.63% (active); with NCI-H322M lung, 70.4%; in the assay with HOP-62 NSCLC, 34.7%; in the assay on NCI-H460 lung, 42.2%; in the assay on HOP-92 NSCLC, 78.8%. In addition, the growth is 1.16% (active) with NCI-H522 lung, 30% in the assay on A549/ATCC NSCLC, 61.8% in the assay with 786-0 renal and 33.8% in the assay on COLO 205 colon.
On to `C[C@@H]1O[C@@H](O[C@@H]2C[C@H](c3ccc4c(c3O)C(=O)C3=C(C4=O)[C@@]4(O)C(=O)C[C@](C)(O)C[C@@]4(O)C=C3)O[C@H](C)[C@H]2O)CC[C@@H]1O[C@H]1C[C@@H](O)[C@H](O)[C@@H](C)O1`, for which the growth in the assay with NCI-H23 lung was 100%; with NCI-H226 lung, 116%; in the assay on NCI-H322M lung, 106%; in the assay on HOP-62 NSCLC, 113%; with NCI-H460 lung, 105%; with HOP-92 NSCLC, 149%. For the same compound, the growth in the assay with NCI-H522 lung was 41.5%; in the assay with A549/ATCC NSCLC, 95.3%; in the assay with 786-0 renal, 103%; with COLO 205 colon, -19.1% (active).
`Nc1nc(N)c2c(n1)NC(c1cccc(Nc3ccnc4cc(C(F)(F)F)ccc34)c1)CC(c1ccccc1)=N2` (stereo not drawn): the growth is 67.1% in the assay with NCI-H23 lung; 87.8% in the assay on NCI-H226 lung; 91.8% in the assay with NCI-H322M lung; 54.9% in the assay with HOP-62 NSCLC; 22.6% in the assay on NCI-H460 lung; 45% with HOP-92 NSCLC. The growth is 28.8% in the assay with NCI-H522 lung, 41.4% with A549/ATCC NSCLC, 67.5% in the assay with 786-0 renal and 30.2% in the assay on COLO 205 colon.
Regarding `COc1ccc(C(=O)/C=C/c2ccc(N3CCCCC3)cc2)cc1OC`, the growth with NCI-H23 lung is 92.5%; in the assay with NCI-H226 lung, 72.7%; in the assay on NCI-H322M lung, 91.5%; in the assay with HOP-62 NSCLC, 98.3%; with NCI-H460 lung, 97.9%; in the assay on HOP-92 NSCLC, 69.9%. Moreover, the growth was 84.4% in the assay on NCI-H522 lung, 90% in the assay on A549/ATCC NSCLC, 103% with 786-0 renal and 100% with COLO 205 colon.
Regarding `O=C1Nc2ccccc2/C1=C\c1c[nH]c2ccc(Br)cc12`, the growth is 77.4% in the assay on NCI-H23 lung; 34.9% in the assay on NCI-H226 lung; 64.2% in the assay with NCI-H322M lung; 56.5% in the assay on HOP-62 NSCLC; 80.8% in the assay on NCI-H460 lung; 64.6% in the assay with HOP-92 NSCLC. In addition, the growth in the assay with NCI-H522 lung was 35.8%; with A549/ATCC NSCLC, 73.5%; in the assay on 786-0 renal it was 109%; with COLO 205 colon, 57.5%.
For the compound `O=S1(=O)C=C(c2ccccc2)C(c2ccccc2)=C1`, the growth was 60.1% in the assay on NCI-H23 lung; 44.7% in the assay with NCI-H226 lung; 90.8% in the assay with NCI-H322M lung; 54.3% with HOP-62 NSCLC; 36.5% with NCI-H460 lung; -1.68% (active) with HOP-92 NSCLC. Moreover, the growth in the assay with NCI-H522 lung was -70.7% (active); in the assay on A549/ATCC NSCLC, 70.9%; in the assay with 786-0 renal, 3.9% (active); in the assay with COLO 205 colon, -88.5% (active).
For `CC/C(Cc1ccccc1)=C(\c1ccc(OCCCN(C)C)cc1)c1ccc(OC(=O)NCc2ccccc2)cc1`, the growth in the assay on NCI-H23 lung was 92.9%; in the assay on NCI-H226 lung, 86.4%; with NCI-H322M lung, 87.2%; with HOP-62 NSCLC, 85.7%; with NCI-H460 lung, 7.02% (active); with HOP-92 NSCLC it was 38.6%. In addition, the growth was 95.5% with NCI-H522 lung, 61.9% with A549/ATCC NSCLC, 62% with 786-0 renal and 4.67% (active) in the assay with COLO 205 colon.
Regarding `CCOc1ccc(-n2nc(C(=O)NCc3ccccc3OC)nc2-c2cc(OC)c(OC)c(OC)c2)cc1`, the growth in the assay with NCI-H23 lung was 60.7%; in the assay with NCI-H226 lung it was 62.5%; with NCI-H322M lung, 52.4%; with HOP-62 NSCLC, 62.2%; with NCI-H460 lung, 30.5%; in the assay on HOP-92 NSCLC, 29%. The values for the growth in the assay on NCI-H522 lung, in the assay with 786-0 renal and in the assay with COLO 205 colon were 35.7%, 41.5% and 30.3%, respectively.
